Data on 6 molecules can be found in ChEMBL document CHEMBL1961873, “Compounds: GSK PKIS; Assays: Nanosyn kinase panel” (2012).

Assay [1] concerns the target Serine/threonine-protein kinase MRCK alpha (Homo sapiens) (UniProt Q5VT25). The note with it: at 0.1 µM.
The target is the same in assay [2]. The note with it: at 1 µM.
Assay [3] addresses Serine/threonine-protein kinase MRCK beta (Homo sapiens) (UniProt Q9Y5S2). The note with it: at 0.1 µM.
Assay [4] has the same target. The note with it: at 1 µM.
Assay [5] addresses Ribosomal protein S6 kinase alpha-5 (Homo sapiens) (UniProt O75582). The note with it: at 0.1 µM.
The target is the same in assay [6]. The note with it: at 1 µM.
For assay [7], the target named is Ribosomal protein S6 kinase alpha-4 (Homo sapiens) (UniProt O75676). The note with it: at 0.1 µM.
Assay [8] shares this target. The note with it: at 1 µM.
The target in assay [9] is Ribosomal protein S6 kinase beta-1 (Homo sapiens) (UniProt P23443). The note with it: at 0.1 µM.
The target is the same in assay [10]. The note with it: at 1 µM.
Assay [11] deals with T1, 3-phosphoinositide-dependent protein kinase 1 (Homo sapiens) (UniProt O15530).
T1 sequence (whole entry): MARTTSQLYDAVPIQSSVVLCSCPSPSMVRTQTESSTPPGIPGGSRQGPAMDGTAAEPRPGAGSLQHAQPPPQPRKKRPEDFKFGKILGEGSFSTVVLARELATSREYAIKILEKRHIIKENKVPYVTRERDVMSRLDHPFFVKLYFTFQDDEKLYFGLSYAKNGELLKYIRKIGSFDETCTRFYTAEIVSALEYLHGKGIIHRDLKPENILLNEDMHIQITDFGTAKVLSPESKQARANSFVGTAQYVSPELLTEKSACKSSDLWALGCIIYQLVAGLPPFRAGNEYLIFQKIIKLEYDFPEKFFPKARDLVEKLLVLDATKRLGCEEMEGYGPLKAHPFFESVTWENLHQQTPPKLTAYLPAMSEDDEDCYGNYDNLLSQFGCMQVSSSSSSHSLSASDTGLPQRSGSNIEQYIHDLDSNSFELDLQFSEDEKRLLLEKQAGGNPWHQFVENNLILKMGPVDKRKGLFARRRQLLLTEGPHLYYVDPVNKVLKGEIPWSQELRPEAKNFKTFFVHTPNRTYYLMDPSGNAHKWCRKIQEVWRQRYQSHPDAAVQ
The note with it: at 0.1 µM.

Assay [12] has as its target cAMP-dependent protein kinase catalytic subunit alpha (Homo sapiens) (UniProt P17612). The note with it: at 0.1 µM.
The target is the same in assay [13]. The note with it: at 1 µM.
For assay [14], the target named is Protein kinase C alpha type (Homo sapiens) (UniProt P17252). The note with it: at 0.1 µM.
The target is the same in assay [15]. The note with it: at 1 µM.
Assay [16] concerns the target Protein kinase C beta type (Homo sapiens) (UniProt P05771). The note with it: at 0.1 µM.
For assay [17] the target is unchanged. The note with it: at 1 µM.
Assay [18] concerns the target Protein kinase C eta type (Homo sapiens) (UniProt P24723). The note with it: at 0.1 µM.
For assay [19] the target is unchanged. The note with it: at 1 µM.
The target in assay [20] is Protein kinase C gamma type (Homo sapiens) (UniProt P05129). The note with it: at 0.1 µM.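 Also: values are mean percent inhibition of PKC gamma.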

Sequence of Ribosomal protein S6 kinase alpha-5 (Homo sapiens) (O75582 whole entry, looked up): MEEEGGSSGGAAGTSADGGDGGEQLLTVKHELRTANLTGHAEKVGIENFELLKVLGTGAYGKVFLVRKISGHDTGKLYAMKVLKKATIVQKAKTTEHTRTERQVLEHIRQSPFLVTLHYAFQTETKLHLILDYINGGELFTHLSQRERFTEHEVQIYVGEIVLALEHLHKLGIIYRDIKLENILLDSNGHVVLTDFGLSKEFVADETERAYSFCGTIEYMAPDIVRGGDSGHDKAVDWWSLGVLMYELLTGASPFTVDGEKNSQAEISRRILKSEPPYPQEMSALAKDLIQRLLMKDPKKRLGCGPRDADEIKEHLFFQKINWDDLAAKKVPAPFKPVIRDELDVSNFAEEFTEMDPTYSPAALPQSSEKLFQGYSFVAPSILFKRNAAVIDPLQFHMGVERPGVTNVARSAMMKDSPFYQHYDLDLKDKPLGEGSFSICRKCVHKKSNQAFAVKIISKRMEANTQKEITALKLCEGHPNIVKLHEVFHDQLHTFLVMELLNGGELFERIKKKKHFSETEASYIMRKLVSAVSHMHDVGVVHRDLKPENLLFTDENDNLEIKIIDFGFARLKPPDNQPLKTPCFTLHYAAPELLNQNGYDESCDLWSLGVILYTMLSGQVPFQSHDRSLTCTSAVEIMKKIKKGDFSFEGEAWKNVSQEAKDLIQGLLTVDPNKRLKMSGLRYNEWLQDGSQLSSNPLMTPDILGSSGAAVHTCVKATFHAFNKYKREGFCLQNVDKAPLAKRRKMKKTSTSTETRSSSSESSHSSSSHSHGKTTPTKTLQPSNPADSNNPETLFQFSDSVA
Sequence of Protein kinase C beta type (Homo sapiens) (P05771 2-671 limits assumed): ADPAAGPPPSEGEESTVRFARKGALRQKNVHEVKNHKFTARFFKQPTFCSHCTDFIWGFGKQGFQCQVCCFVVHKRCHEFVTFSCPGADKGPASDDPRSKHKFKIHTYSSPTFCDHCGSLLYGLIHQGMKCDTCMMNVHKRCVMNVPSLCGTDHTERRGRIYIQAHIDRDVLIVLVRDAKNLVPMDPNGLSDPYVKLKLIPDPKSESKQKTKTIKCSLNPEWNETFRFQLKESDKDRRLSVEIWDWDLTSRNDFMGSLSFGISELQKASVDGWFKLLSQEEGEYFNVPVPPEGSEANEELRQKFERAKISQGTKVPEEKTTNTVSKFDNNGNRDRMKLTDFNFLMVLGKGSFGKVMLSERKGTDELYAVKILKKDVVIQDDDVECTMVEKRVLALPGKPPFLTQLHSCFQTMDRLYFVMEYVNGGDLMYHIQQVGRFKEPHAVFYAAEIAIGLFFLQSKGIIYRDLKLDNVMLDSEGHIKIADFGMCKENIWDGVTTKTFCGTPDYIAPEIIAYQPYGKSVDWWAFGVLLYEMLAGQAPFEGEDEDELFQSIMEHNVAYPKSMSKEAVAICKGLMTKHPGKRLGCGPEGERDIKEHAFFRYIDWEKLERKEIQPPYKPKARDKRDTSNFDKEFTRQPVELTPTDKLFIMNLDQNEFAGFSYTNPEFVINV
Sequence of Ribosomal protein S6 kinase alpha-4 (Homo sapiens) (O75676 whole entry, looked up): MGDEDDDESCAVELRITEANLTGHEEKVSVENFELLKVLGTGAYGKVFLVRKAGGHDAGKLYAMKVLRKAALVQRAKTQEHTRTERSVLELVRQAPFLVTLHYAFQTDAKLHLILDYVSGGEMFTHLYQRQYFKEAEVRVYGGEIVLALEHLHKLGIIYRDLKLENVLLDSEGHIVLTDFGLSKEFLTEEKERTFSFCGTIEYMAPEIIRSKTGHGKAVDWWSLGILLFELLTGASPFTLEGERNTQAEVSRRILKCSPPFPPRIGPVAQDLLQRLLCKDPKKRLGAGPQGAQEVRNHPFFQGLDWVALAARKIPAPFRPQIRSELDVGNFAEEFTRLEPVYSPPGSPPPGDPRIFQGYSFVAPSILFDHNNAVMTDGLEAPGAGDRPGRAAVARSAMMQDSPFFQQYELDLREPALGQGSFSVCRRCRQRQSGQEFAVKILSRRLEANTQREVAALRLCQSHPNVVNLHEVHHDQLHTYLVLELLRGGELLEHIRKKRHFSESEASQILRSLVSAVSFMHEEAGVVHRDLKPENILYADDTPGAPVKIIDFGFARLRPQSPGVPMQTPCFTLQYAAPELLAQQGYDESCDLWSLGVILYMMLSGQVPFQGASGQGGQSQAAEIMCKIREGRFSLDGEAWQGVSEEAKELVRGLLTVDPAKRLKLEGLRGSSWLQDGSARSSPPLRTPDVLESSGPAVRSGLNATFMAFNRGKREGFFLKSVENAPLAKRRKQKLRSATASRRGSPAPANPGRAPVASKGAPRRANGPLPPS
Sequence of Ribosomal protein S6 kinase beta-1 (Homo sapiens) (P23443 whole entry, looked up): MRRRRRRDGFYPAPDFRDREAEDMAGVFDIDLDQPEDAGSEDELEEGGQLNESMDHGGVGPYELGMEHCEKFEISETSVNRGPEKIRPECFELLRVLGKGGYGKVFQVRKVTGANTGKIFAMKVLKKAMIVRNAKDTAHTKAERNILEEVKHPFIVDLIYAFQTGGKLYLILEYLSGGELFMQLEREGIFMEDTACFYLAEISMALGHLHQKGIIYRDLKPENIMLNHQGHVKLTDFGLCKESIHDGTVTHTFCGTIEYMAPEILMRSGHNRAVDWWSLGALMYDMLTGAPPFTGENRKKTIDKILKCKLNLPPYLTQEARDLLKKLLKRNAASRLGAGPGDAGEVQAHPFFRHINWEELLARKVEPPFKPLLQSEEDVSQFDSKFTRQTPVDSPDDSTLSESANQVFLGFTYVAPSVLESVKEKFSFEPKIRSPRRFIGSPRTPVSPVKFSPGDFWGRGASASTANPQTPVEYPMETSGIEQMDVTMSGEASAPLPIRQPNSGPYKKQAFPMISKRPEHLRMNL
Sequence of Protein kinase C eta type (Homo sapiens) (P24723 whole entry): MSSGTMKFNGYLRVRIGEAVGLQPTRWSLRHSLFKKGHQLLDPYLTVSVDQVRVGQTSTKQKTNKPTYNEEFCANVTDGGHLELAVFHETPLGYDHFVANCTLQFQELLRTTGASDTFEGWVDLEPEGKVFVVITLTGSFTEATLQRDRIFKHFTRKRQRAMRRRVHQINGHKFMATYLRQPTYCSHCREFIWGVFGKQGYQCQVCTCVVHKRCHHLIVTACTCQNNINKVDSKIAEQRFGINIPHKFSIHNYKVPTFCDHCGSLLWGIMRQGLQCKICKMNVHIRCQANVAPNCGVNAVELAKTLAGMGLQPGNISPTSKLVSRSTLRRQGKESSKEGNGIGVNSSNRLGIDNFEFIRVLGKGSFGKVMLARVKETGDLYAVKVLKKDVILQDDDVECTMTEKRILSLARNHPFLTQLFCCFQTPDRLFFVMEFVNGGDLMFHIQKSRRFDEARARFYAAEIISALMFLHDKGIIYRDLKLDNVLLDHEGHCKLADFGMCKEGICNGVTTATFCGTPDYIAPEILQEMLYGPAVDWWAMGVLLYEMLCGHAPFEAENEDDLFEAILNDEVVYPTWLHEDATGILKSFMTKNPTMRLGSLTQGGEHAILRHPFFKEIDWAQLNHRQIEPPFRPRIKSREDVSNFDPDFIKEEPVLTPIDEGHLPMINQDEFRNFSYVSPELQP

Turning to `Nc1nccc(-c2c(-c3ccc(F)cc3)nn3cc(C(F)(F)F)ccc23)n1`, the inhibition in assay [1] is -3.46%; in assay [2], -4.53%; in [3], -0.89%; in assay [4] it was -2.82%; in assay [5] it was -0.99%; in [6], -2.88%. Further, the inhibition in assay [7] is 1.24%; in assay [8] it was -1.94%; in assay [9] it was -0.77%; in [10] it was -3%; in [11] it was -0.37%; in [12] it was 0.74%. Besides, the inhibition is 2.17% in assay [13]; 0.05% in assay [14]; 1.25% in assay [15]; -1.02% in assay [16]; 0.52% in [17]; -1.68% in assay [18]. Besides, the inhibition in assay [19] was 1.15%; in [20], -1.38%.
`Nc1nccc(C#Cc2cncnc2Nc2ccc(OCc3cccc(F)c3)c(Cl)c2)n1`: the inhibition in assay [1] is 0.06%; in assay [2], -0.95%; in assay [3], -0.16%; in assay [4] it was 2.38%; in [5], 4.15%; in [6] it was 4.83%. The inhibition amounted to 1.39% in assay [7]; 4.41% in [8]; 1.09% in assay [9]; 1.35% in assay [10]; 2.4% in assay [11]; 1.49% in assay [12]. Further, the inhibition in [13] stood at 2.74%; in assay [14], 1.36%; in [15], 1.81%; in assay [16] it was 2.69%; in assay [17] it was 2.19%; in [18], 2.81%. Besides, the inhibition in [19] was -0.12%; in assay [20], 5%.
Turning to `CCn1c(-c2nonc2N)nc2c(C#CC(C)(C)O)nc(OCCNC)cc21`, the inhibition was 1.79% in assay [1]; 6.63% in assay [2]; -0.48% in [3]; 2.36% in [4]; 1.77% in assay [5]; 2.97% in assay [6]. The inhibition in assay [7] is 3.16%; in assay [8] it was 9.93%; in [9], 3.31%; in assay [10], 10.1%; in [11] it was 1.35%; in assay [12] it was 11.6%. The inhibition was found to be 49.2% in [13]; 0.49% in [14]; 3.55% in assay [15]; 4.85% in [16]; 29.9% in [17]; 78.9% in assay [18]. For the same molecule, the inhibition in assay [19] is 95.4%; in [20], -2.02%.
For `NS(=O)(=O)c1cccc(-c2cc3ccncc3cc2OCc2ccccc2)c1`, the inhibition is 0.79% in [1]; -0.95% in [2]; 1.07% in assay [3]; 0.42% in [4]; 6.93% in [5]; 5.54% in assay [6]. Moreover, the inhibition in [7] was 2.88%; in assay [8] it was 6.76%; in assay [9] it was 1.84%; in assay [10], 1.18%; in [11] it was 0.97%; in assay [12], 1.81%. Besides, the inhibition was 3.34% in assay [13]; 1.18% in assay [14]; 1.96% in [15]; -0.33% in [16]; 0.71% in assay [17]; 2.45% in assay [18]. The values for the inhibition in [19] and in [20] were 2.7% and 3.28%, respectively.
For the molecule `Cc1ccc(Nc2ccnc(Nc3cccc(C(N)=O)c3)n2)cc1O`, the inhibition in [1] is -0.17%; in [2], 1.81%; in assay [3], -0.24%; in assay [4] it was -0.07%; in assay [5], 1.2%; in assay [6], 1.01%. For the same molecule, the inhibition in [7] was 2.41%; in assay [8] it was 4.49%; in assay [9], 1.61%; in [10] it was 6.47%; in assay [11], 2.89%; in assay [12], -1.93%. In addition, the inhibition in assay [13] was -0.05%; in assay [14], -1.9%; in [15], 8.24%; in assay [16], 0.32%; in assay [17], 4.35%; in assay [18] it was 6.2%. In addition, the inhibition was 4.32% in assay [19] and 4.85% in [20].
With `COc1cc2ncnc(Nc3ccc4c(cnn4Cc4ccccc4)c3)c2cc1OC`, the inhibition in [1] was 1.92%; in assay [2], 0.94%; in assay [3], -0.95%; in assay [4], -0.76%; in [5], 7.1%; in assay [6], 7.6%. Besides, the inhibition is 1.21% in [7]; 2.89% in assay [8]; 0.98% in assay [9]; 1.35% in [10]; 0.98% in assay [11]; 0.6% in assay [12]. For the same molecule, the inhibition in assay [13] is -0.11%; in assay [14], 0.53%; in [15], 0.88%; in assay [16] it was 0.81%; in [17] it was -2.42%; in assay [18], 5.6%. The inhibition was 3.69% in assay [19] and 2.66% in assay [20].

As a reminder, the inhibition is the change of the read-out against control, counted positive when it falls.
